From ChEMBL document CHEMBL4513216, “Probing the Open Global Health Chemical Diversity Library for Multistage-Active Starting Points for Next-Generation Antimalarials” (ACS Infect Dis, 2020)
Out of some 69,000 compounds screened, about 8,600 (12%) showed an effect of 50% or more. The sample holds strong results, similar compounds and a random draw of the others, so the mix is not that of the screen.

The compounds below were run on Plasmodium berghei (assay: Screen against P. berghei liver stage (PbLuc), transformed with Luciferase, at 10uM). Details: tested at 10 uM.
Format: functional, HepG2

Point of comparison: `Cc1ncsc1C(=O)N(Cc1cccs1)C1CC1`, INHIBITION 6.25%. Against it:
- CSCCC(=O)N1C[C@@H](C)[C@](O)(C(C)C)C1 — higher, 22.5%
- CCn1cnnc1CNC(=O)N1CCC(CN2CCOCC2)CC1 — lower, -11.4%
- CNc1ncc(CN(C)C(=O)c2cccc(-n3cnnc3)c2)cn1 — higher, 28.5%
- CC(C)c1nc(C2CCCN2Cc2cc(=O)n(C)c(=O)n2C)no1 (stereo not drawn) — higher, 33.8%
- CCc1[nH]nc(NC(=O)c2cc[nH]n2)c1C — lower, 0.342%
- N#Cc1ccc(N2CCC3(CCC(=O)N3Cc3cccnc3)CC2)nc1 — higher, 27.6%
- N#Cc1ccc(N2CCCC3(CCC(=O)N3CC3CC3)CC2)nc1 (stereo not drawn) — higher, 56.6%
- N#Cc1ccc(N2CCC3(CCC(=O)N3CCN3CCCC3)CC2)nc1 — higher, 68.4%
- N#Cc1ccc(N2CCC3(CCC(=O)N3Cc3ccncc3)CC2)nc1 — higher, 43.9%
- CN1C(=O)CCC12CCN(c1ccc(C#N)cn1)CC2 — higher, 38.5%
- O=C1CCC2(CCCN(c3ncc(F)cn3)CC2)N1CC1CC1 (stereo not drawn) — lower, -57.6%
- O=C(c1ccsc1)N1CCN2C[C@H](OCc3cccnc3)C[C@H]2C1 — higher, 21.6%
- CCc1nc(-c2ccc(NC(=O)N3CCCC3)cc2)no1 — lower, -81%
- CCCC1COCCN1Cc1ccc(C(=O)O)cc1 (stereo not drawn) — higher, 19.8%
- Cc1nc2cc(O)nn2c(C)c1CCC(=O)N(C)Cc1ccccc1 — lower, -24.8%
- Cc1cc(C(=O)N2CCN(CC(O)Cn3cccn3)CC2)c(C)o1 (stereo not drawn) — higher, 29.6%
- Cc1cc(C(=O)N2C[C@@H]3C(CN(C)CCc4ccccn4)[C@@H]3C2)c(C)o1 (stereo partly drawn) — higher, 41.5%
- Cc1cccc(C(=O)N2CCN(C(=O)Cc3ccccn3)CC2)c1C — higher, 31.8%
- Cc1cc(C(=O)N2C[C@@H]3C(CN(C)CCCn4cccn4)[C@@H]3C2)c(C)o1 (stereo partly drawn) — higher, 52.6%
- Cc1ccccc1C(=O)N1C[C@@H]2C(CN(C)CCc3ccccn3)[C@@H]2C1 (stereo partly drawn) — higher, 55.4%
- Cc1cc(C(=O)N2CCC(CCn3cccn3)CC2)c(C)o1 — higher, 39.5%
- Cc1noc(C2CCC3(CCN(C(=O)c4cnccn4)CC3)O2)n1 (stereo not drawn) — lower, -4.32%
- c1ccc(-n2ccc(CNC3CCc4ncnn4C3)n2)cc1 (stereo not drawn) — higher, 16.45%
- Cc1ccc(-c2ccccc2CC2(C(=O)NC(C)C)CCCNC2)cc1 (stereo not drawn) — higher, 42.1%
- Cc1occc1C(=O)N1CCCn2cnc(CN3CCCC3=O)c2C1 — higher, 34.2%
- COc1nccc(N2CC[C@@H](N3CCN(C)CC3)[C@H](O)C2)c1C#N — lower, -3.77%
- Cc1cnc(C)c(N2CCCC(C/C=C/c3ccccc3)(C(=O)O)C2)n1 (stereo not drawn) — higher, 27.9%
- COc1cccc(CC2(CO)CCCN(c3nccs3)C2)c1 (stereo not drawn) — lower, 3.46%
- Cc1ccccc1CC1(CO)CCCN(c2ncncc2C(C)C)C1 (stereo not drawn) — higher, 68.4%
- Cc1ccccc1CC1(CO)CCCN(c2ncnc3sccc23)C1 (stereo not drawn) — higher, 87.9%
- CCCC1(CO)CCCN(c2ncnc3c2c(C)nn3C)C1 (stereo not drawn) — higher, 25.9%
- Cc1cnc(C)c(N2CCC(Cc3ccccc3Cl)(C(=O)O)CC2)n1 — higher, 13.5%
- Cc1cnc(C)c(N2CCCC(CO)(Cc3ccccc3C)C2)n1 (stereo not drawn) — higher, 68.4%
- Cc1ccccc1CC(=O)N(C)CC1(O)CCCN(c2ccccn2)C1 (stereo not drawn) — lower, -10.5%
- Cc1cnc(C)c(N2CCCC(CC3CC3)(C(=O)O)C2)n1 (stereo not drawn) — higher, 57.5%
- Cc1ccccc1CC1(C(=O)O)CCCN(c2ncnc3[nH]ccc23)C1 (stereo not drawn) — higher, 25.5%
- CCNC(=O)[C@@H]1C[C@@H](NC(=O)c2ccc(C#N)cc2)CN1CCCSC — lower, -14.3%
- CCCC(=O)N1CCC([C@@H]2C[C@H](C(F)(F)F)n3nc(C)cc3N2)CC1 — lower, -29.8%
- CC(=O)Nc1nc(C(=O)N2CCCC2Cn2cccn2)cs1 (stereo not drawn) — higher, 37.3%
- CN(C(=O)Cn1nc(-c2ccc(F)cc2)ccc1=O)C1CCS(=O)(=O)C1 (stereo not drawn) — higher, 13.4%
- c1cnnc(N2CCCC2CNCc2csc(-c3ccco3)n2)c1 (stereo not drawn) — higher, 31.95%
- CCCNCc1cn(C)nc1-c1cccnc1 — lower, 2.74%
- COc1c(C2CCCN2C(=O)c2csc(C3CC3)n2)c(C)nn1C (stereo not drawn) — lower, -21.5%
- CC(C)Nc1cccc(CC2CCN(C)C2)n1 (stereo not drawn) — lower, -52.6%
- COCC1CN(Cc2c(C)noc2C)Cc2ccnn2C1 (stereo not drawn) — higher, 15.9%
- CC(C)N1CCC(C(=O)N2CCc3c(nc(CC4CC4)[nH]c3=O)C2)CC1 — higher, 53.8%
- CC(C)N1CCCC(C(=O)N2CCc3c(nc(CC4CC4)[nH]c3=O)C2)C1 (stereo not drawn) — higher, 26.9%
- CC(C)N1CC(C(=O)N2CCc3c(nc(CC4CC4)[nH]c3=O)C2)CC1=O (stereo not drawn) — higher, 20.6%
- c1csc(CN2CCn3c(Cn4cncn4)cnc3C2)c1 — higher, 20.6%
- CC(=O)N1CC(=O)N(c2cccnc2)CC12CCN(Cc1nccs1)C2 (stereo not drawn) — lower, -3.52%
- O=C(c1ccccc1)N1CCOC2CNCC[C@H]21 (stereo partly drawn) — higher, 28.5%
- c1ccc(CN2CCOC3CNCC[C@H]32)cc1 (stereo partly drawn) — higher, 55.5%
- N#Cc1cccc(CN2CCO[C@@H]3CNC[C@@H]32)c1 — higher, 16.9%
- O=C(O)c1ccn(-c2ccccc2NS(=O)(=O)c2cccc(Cl)c2F)n1 — higher, 32.9%
- CN(C)C(=O)CO[C@@H]1CN(Cc2ccccc2F)[C@@H]2CCCO[C@@H]21 — lower, -1.83%
- c1cnc2c(c1)cc([C@H]1CCCO1)n2CCN1CCCCC1 — higher, 35.3%
- CC(C)c1cc(C(=O)N2CCOC3(CCNCC3)C2)no1 — higher, 28.2%
- CC(C)c1cc(C(=O)N2CCCC3(CCNC3)C2)no1 (stereo not drawn) — higher, 40.2%
- Cc1ccc(C(=O)N2CCC3(CCCCC3)C2)c(=O)[nH]1 — higher, 21.7%
- Cc1ccc(C(=O)N2CCC3(CCCC3)CC2)c(=O)[nH]1 — higher, 37.1%
- Cc1ccc(C(=O)N2CCOC3(CCCC3)C2)c(=O)[nH]1 — higher, 51.7%
- CC(C)c1cc(C(=O)N2CCOC3(CCCC3)C2)no1 — higher, 50.4%
- CN(Cc1ccco1)[C@@H]1CN(C(=O)c2cnccn2)C[C@@H]2CCCO[C@@H]21 — lower, -2.17%
- CC(C)NC(=O)[C@H]1C[C@H]2CN(C(=O)NCc3ccccc3)C[C@@H]1O2 — lower, -43.8%
- CCn1nc(C)c(C(=O)Nc2ccc3c(c2)C(C)(C)C(=O)N3C)c1C — higher, 23.4%
- Cc1nc(C)n(C2CCCN(C(=O)c3ccc(CN(C)C)cc3)C2)n1 (stereo not drawn) — lower, 5.45%
- Cc1ccc(NCc2ncc(C(C)(C)C)o2)c(Cl)c1 — lower, -26.2%
- Cc1cccc(CN(Cc2ccccn2)S(=O)(=O)N(C)C)c1 — lower, -1.38%
- Cc1cccc(CN(Cc2ccccn2)S(=O)(=O)N(C)C(C)C)c1 — lower, -12.4%
- CCN(Cc1ncc(C(C)(C)C)o1)Cc1ccccc1C — higher, 53.3%
- Cc1cccc(NCc2ncc(C(C)(C)C)o2)c1 — higher, 72.2%
- Cc1cccc(CN(Cc2ccccn2)Cc2ncc(C(C)(C)C)o2)c1 — higher, 71.5%
- CCN(Cc1cccc(Cl)c1)Cc1ncc(C(C)(C)C)o1 — higher, 49%
- CC(C)(C)c1cnc(CNc2cccc(Cn3cnnc3)c2)o1 — lower, -17.6%
- Cc1ccc(CN(C)Cc2ncc(C(C)(C)C)o2)o1 — higher, 46.4%
- Nc1ncc(-c2cccc(NC(=O)[C@@H]3CCCCN3)c2)cn1 — higher, 14.5%
- Cc1cncc(C(=O)N2C[C@H]3CCC[C@@]3(COc3ccccn3)C2)c1 — higher, 24.5%
- CN(C)S(=O)(=O)N1CC[C@H]2OCC[C@@]2(COc2cccnc2)C1 — higher, 33%
- Cc1nc(C)c(CN2CCOC(CNc3cccnn3)C2)s1 (stereo not drawn) — higher, 41.5%
- O=C(c1cc(-n2cccn2)ccc1Cl)N1CCCC(N2CCCC2)C1 (stereo not drawn) — higher, 14.6%
- CCN(C)C[C@@H]1CN(C(=O)c2cc(-c3ccc(F)cc3)n[nH]2)C[C@@H]1CO — higher, 43.9%
- CCc1ccc(CN2CC[C@@H]3CN(S(C)(=O)=O)CCO[C@@H]3C2)o1 — higher, 42.6%
- CCOc1cccc2c1OCC(=O)N(c1ccc3c(c1)OCCO3)C2 — higher, 56.5%
- CCOc1cccc2c1OCC(=O)N(c1ccc3c(c1)OCO3)C2 — higher, 14.9%
- CCOc1cccc2c1OCC(=O)N(c1ccc(N(C)C)cc1)C2 — higher, 45.5%
- Cc1ccoc1C(=O)N1CCc2ccc(=O)n(CCN(C)C)c2CC1 — lower, -16.2%
- CNC(=O)c1nc2c(s1)CCN(C(=O)c1ccccc1)CC2 — lower, 1.9%
- O=C(c1ccc(Cl)cc1)N1CCc2nc(C(=O)N3CCCC3)sc2CC1 — lower, -29.3%
- CNC(=O)N1CCc2nc(C(=O)Nc3cccnc3)sc2CC1 — higher, 42.6%
- NC(=O)c1nc2c(s1)CCN(C(=O)Nc1cccc(Cl)c1)CC2 — higher, 80.2%
- NC(=O)c1nc2c(s1)CCN(C(=O)Nc1ccccc1)CC2 — higher, 40.5%
- O=C(Nc1ccccc1)N1CCc2nc(C(=O)N3CCCC3)sc2CC1 — higher, 89.1%
- CCN(CC)C(=O)c1nc2c(s1)CCN(C(=O)Nc1ccccc1)CC2 — higher, 58.3%
- NC(=O)c1nc2c(s1)CCN(Cc1ccccc1)CC2 — higher, 12.1%
- COCC(=O)N1CCc2nc(C(=O)Nc3cccnc3)sc2CC1 — lower, -52.3%
- Cc1ccc(CN2C[C@@H]3COC[C@H](NS(C)(=O)=O)[C@@H]3C2)s1 — lower, -1.36%
- CCNC(=O)NC(C)c1nc(-c2ccc(Br)cc2)no1 (stereo not drawn) — higher, 33.5%
- Cc1nccc(C2CCCCN2Cc2ccccc2)n1 (stereo not drawn) — higher, 20.8%
- Cc1nccn1C1CCCN(C(=O)c2cccc(S(C)(=O)=O)c2)C1 (stereo not drawn) — higher, 19.5%
- CCOc1nnc(CN(C)C2CCCN(c3ccc(C)nn3)C2)s1 (stereo not drawn) — higher, 46.7%
- CNC(=O)C1(N2CCC[C@H]2C(=O)NC2CCCCC2)CCOCC1 — lower, -1.36%
- c1ccc(N2CCOC(Cc3cccnc3)C2)cc1 (stereo not drawn) — lower, -33.4%
